Each structure is given as a SMILES string. The panel holds about 83,000 compounds, 20% with a hit somewhere; the sample as a whole holds those more often.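 Step 1: grow cells in 96-well plates. Step 2: add test compound at a single concentration. Step 3: incubate 48 h. Step 4: record percent growth.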 A number with no mark means an inactive call. Calls of active or inactive are those of the source. How the source made its calls: active means growth percent below 10; inactive means the rest.

In this experiment the test system is DU-145 prostate. The experiment can be described thus: NCI-60 one-dose screen, 48 h (100 = growth as untreated, 0 = no growth, -100 = all killed). The note with it: 10 µM.
For the molecule `Clc1cc2c(c(CSc3nc4ccccc4n4cccc34)c1)OCOC2`, the growth is 106%.
Regarding `O=C1NC(=O)c2ncccc21`, the growth was 113%.
For `NC1=NC(=O)C(c2ccccc2)(c2ccccc2)S1` the value was 114%; for `Cn1c([N+](=O)[O-])cnc1/C=C1\Oc2cc(Cl)ccc2C1=O`, -18.3% (active).
For `c1ccc(C(NC2CC3CCC2C3)c2ccccc2)cc1` (centres undefined) the value was 108%.
For `COc1cc(/C=C2\Oc3cc(OCC(=O)c4ccccc4)ccc3C2=O)cc(OC)c1OC` the value was 94.9%.
For `CC1(C)Cc2c(sc3ncn4nc(-c5ccc(O)cc5)nc4c23)CO1`, the growth was 76.1%.
Turning to `O=C(N/N=C/c1cc2ccccc2c2ccccc12)c1cc(O)c(O)c(O)c1`, the growth was 75.8%.
For `CCOC(=O)c1ccoc1` the value was 109%; for `O=[P@@]1(c2ccccc2)O[C@H](COCc2ccccc2)[C@@H](OCc2ccccc2)[C@H](OCc2ccccc2)[C@H]1O`, 90.6%; for `CN(C)CCN1C(=O)c2cccc3c(-c4ccc5ncn(C6CCCCC6)c5c4)ccc(c23)C1=O`, 27%.
Consider `CN(C)c1ccc(N=C2C=CC(=O)c3ccccc32)cc1`, for which the growth was -58% (active).
For `CC(=O)CSC(C)=O` the value was 117%; for `COc1ccc(Nc2ccnc(NCCNc3ccnc4cc(Cl)ccc34)n2)cc1`, 61.4%.
For `N=C(N)c1ccc(-c2ccc(-c3cccs3)s2)cc1` the value was 0.967% (active); for `CC(C)(Cl)CCC1=C(Cl)C(=O)c2ccccc2C1=O`, 104%.
Turning to `CCOCCOCCOCCOCCOCCOCCOCCOCCOCCO` (tested in a mixture with another compound), the growth was 28.1%.
For `CCCCCCCCCCCCCC[n+]1ccc(C(N)=O)cc1` the value was 22.8%; for `COc1ccc(-c2nc(-c3nc4ccc(OC)cc4[nH]3)cc3c2[nH]c2ccccc23)cc1`, 19.9%.
For `COc1ccc(Oc2nc(NC3CCCC3)nc(Sc3ccc(OC)cc3)n2)cc1` the value was 91.7%.
For `COc1cc2cc3c(nc2cc1OC)CCN3Cc1ccc(NC(=O)Nc2cc(C(F)(F)F)cc(C(F)(F)F)c2)cc1` the value was 94.7%.
Take `CCCCCC(=O)c1ccc(OCCCN2CCN(C(=O)OCC)CC2)cc1`: the growth was 107%.
For `COc1ccc(-c2cc(/C=C/C(=O)c3cc(OC)c(OC)c(OC)c3)[nH]n2)cc1OC` the value was 0.588% (active); for `COc1cccc(-c2cc(-c3cccc(NS(C)(=O)=O)c3)nc(N)c2C#N)c1O`, 15.1%.

These data come from PubChem BioAssay (NCI).
